Assay results published in PubChem BioAssay (NCATS).
Results filed as inconclusive are left out. The source made the active and inactive calls. Calls come from the whole dose curve; as a rule, active = well fitted curve in the direction sought with a large enough effect; inconclusive = small, poorly fitted or top-dose-only effect, or another doubt; inactive = no such curve, though single readings can be large; an effect the other way counts as inactive or inconclusive. Where a SMILES comes first, the peptide text is derived from it. Bridges are numbered along the chain shown (N, C = ends). [ ]: non-standard residue; d: D form. hArg = N=C(N)NCCCC[C@H](N)C(=O)O; Mpa = O=C(O)CCS

Key:
[1] = qHTS assay for measurement of the activity of small molecule inhibitors on Zika virus induced Caspase-3 activity in human iPSC derived neural progenitor cells (hNPCs) (AID 1224857); note: % of control where 0% means no effect; nearly all actives have a fitted effect of over 65% in size
In short: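 Values are percent inhibition of virus-induced caspase-3/7 signal, scaled between uninfected cells and ZIKV-infected cells. Infection used 2 FFU/cell for 6 h after 1 h compound exposure.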

[2] = qHTS assay for measurement of the activity of small molecule inhibitors on Zika virus induced Caspase-3 activity in human astrocytoma cells (AID 1224859);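 note: plate controls were ZIKV-infected untreated cells for no effect and uninfected cells for full effect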
In short: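 Compound added 1 h pre-infection; ZIKV 2 FFU/cell on SNB-19 cells, 6 h, 37 C/5% CO2. Caspase-Glo 3/7 luminescence; values as % inhibition of ZIKV-induced caspase activity.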

[3] = qHTS assay to identify small molecule inhibitors of chordoma cells - UCH-1 (AID 1259355); note: % is set by controls: 0 for no effect and ±100 for the full control effect; nearly all actives have a fitted effect of over 55% in size
In short: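 Cells (800/well) were seeded and left overnight at 37 C, 5% CO2, then treated with drugs at 15 concentrations plus a combination mix of auranofin, camptothecin, doxorubicin, rubitecan and topotecan. Viability after 48hr was read by CellTiter-Glo luminescence.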

[4] = qHTS assay to identify small molecule inhibitors of chordoma cells - UCH-2 (AID 1259356); note: series mostly up to about 46 µM; % is set by controls: 0 for no effect and ±100 for the full control effect
[5] = P-glycoprotein substrates identified in KB-8-5-11 adenocarcinoma cell line, qHTS therapeutic library screen (AID 1346987); conditions: outcome: dose series up to 44.5 µM; note: series mostly up to about 44 µM; % is set by controls: 0 for no effect and ±100 for the full control effect; nearly all actives have a fitted effect of over 65% in size
In short: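 KB-8-5-11, a colchicine-selected P-gp-overexpressing KB-3-1 subline, was grown without colchicine for the assay. Cells were seeded at 500 cells/well, dosed in concentration-response and incubated 72 h at 37 degree C, 5% CO2. Viability was read by CellTiter-Glo luminescence.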

[6] = NS1 protein of Zika virus - qHTS assay to identify small molecule inhibitors in human HEK 293 cells (AID 1347053);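 note: series mostly up to about 46 µM; plate controls were infected untreated cells for no effect and uninfected cells for full effect; nearly all actives have a fitted effect of over 55% in size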
In short: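 HEK 293 cells, seeded 20 h at 37 C, were pretreated with compound 1 h, then infected with ZIKV MR766 (MOI = 0.5) for 24 h. NS1 was read by TR-FRET with two anti-NS1 antibodies, normalized to uninfected and infected wells.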

[7] = qHTS of pediatric cancer cell lines to identify multiple opportunities for drug repurposing: Primary screen for TC32 cells (AID 1347089); note: % is set by controls: 0 for no effect and ±100 for the full control effect; nearly all actives have a fitted effect of over 60% in size
In short: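 Measured quantity: luminescence from CellTiter-Glo, reflecting metabolically active TC32 cells following 48 h of compound. Curves came straight from multi-point titrations, with 8 or 11 points in primary and 11 in confirmatory screening.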

[8] = qHTS of pediatric cancer cell lines to identify multiple opportunities for drug repurposing: Primary screen for DAOY cells (AID 1347090);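 note: series mostly up to about 46 µM; plate controls were DMSO for no effect and bortezomib for full effect; nearly all actives have a fitted effect of over 55% in size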
In short: (§1)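 Viability measured as metabolically active cells via CellTiter-Glo luminescence following 48 hours of compound exposure, 11-point dilutions in confirmatory testing. 500-1,000 cells/well plated 5 hours before dosing; controls were DMSO and 2.3 µM bortezomib.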

[9] = qHTS of pediatric cancer cell lines to identify multiple opportunities for drug repurposing: Primary screen for SJ-GBM2 cells (AID 1347091);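 note: plate controls were DMSO neutral control for no effect and bortezomib for full effect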
In short: as §1

[10] = qHTS of pediatric cancer cell lines to identify multiple opportunities for drug repurposing: Primary screen for A673 cells (AID 1347092); note: % is set by controls: 0 for no effect and ±100 for the full control effect; nearly all actives have a fitted effect of over 45% in size
In short: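 Cells are plated, rested 5 h, dosed by pintool, incubated 48 h, then lysed with CellTiter-Glo and read by luminescence. DMSO is the neutral control; bortezomib at 2.3 uM final is the positive control.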

[11] = qHTS of pediatric cancer cell lines to identify multiple opportunities for drug repurposing: Primary screen for SK-N-MC cells (AID 1347093);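 note: series mostly up to about 46 µM; plate controls were DMSO neutral control for no effect and bortezomib for full effect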
In short: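 Metabolically active cells were quantified by ATP-dependent luminescence (CellTiter-Glo, 15 min at room temperature) following 48 h treatment. Cells had been plated at 500-1,000 per well and settled for 5 h beforehand.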

[12] = qHTS of pediatric cancer cell lines to identify multiple opportunities for drug repurposing: Primary screen for BT-37 cells (AID 1347094);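 note: series mostly up to about 57 µM; plate controls were DMSO for no effect and bortezomib for full effect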
In short: (§2)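 500-1,000 cells/well; 5 h pre-incubation 37 °C/5% CO2; compound pinned; 48 h; CellTiter-Glo, 15 min RT; luminescence. MIPE 11-pt from 0.78 nM, NPC 8-pt from 0.59 nM final. Bortezomib 2.3 µM final as positive control.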

[13] = qHTS of pediatric cancer cell lines to identify multiple opportunities for drug repurposing: Primary screen for NB-EBc1 cells (AID 1347095);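 note: plate controls were DMSO neutral control for no effect and bortezomib for full effect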
In short: as §2

[14] = qHTS of pediatric cancer cell lines to identify multiple opportunities for drug repurposing: Primary screen for U-2 OS cells (AID 1347096);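 note: plate controls were DMSO wells for no effect and bortezomib positive control wells for full effect; nearly all actives have a fitted effect of over 50% in size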
In short: (§3)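 Viability after 48 h compound treatment at 37C, 500-1,000 cells/well, read as ATP luminescence with CellTiter-Glo. Primary screens used 11-point (MIPE, 0.78 nM-46 µM) or 8-point (NPC, 0.59 nM-46 µM) final concentrations; follow-up screens used 11-point dilutions.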

[15] = qHTS of pediatric cancer cell lines to identify multiple opportunities for drug repurposing: Primary screen for Saos-2 cells (AID 1347097); note: % is set by controls: 0 for no effect and ±100 for the full control effect; nearly all actives have a fitted effect of over 40% in size
In short: as §2

[16] = qHTS of pediatric cancer cell lines to identify multiple opportunities for drug repurposing: Primary screen for SK-N-SH cells (AID 1347098);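 note: DMSO served as neutral control and bortezomib at 2.3 µM as positive control; % is set by controls: 0 for no effect and ±100 for the full control effect; nearly all actives have a fitted effect of over 65% in size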
In short: (§4)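 Cells (500-1,000/well) rested 5 h, then received compounds for 48 h; metabolically active cells were measured by CellTiter-Glo luminescence. Final concentrations spanned up to 46 µM (MIPE, 11-point) or 0.59 nM-46 µM (NPC, 8-point) in primary screens, 11-point in follow-ups.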

[17] = qHTS of pediatric cancer cell lines to identify multiple opportunities for drug repurposing: Primary screen for NB1643 cells (AID 1347099); note: nearly all actives have a fitted effect of over 50% in size; note: potency is the fitted concentration of half-maximal effect;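 for activity change, negative = cytotoxic: plate controls were DMSO neutral control for no effect and bortezomib positive control for full effect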
In short: as §2

[18] = qHTS of pediatric cancer cell lines to identify multiple opportunities for drug repurposing: Primary screen for LAN-5 cells (AID 1347100);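 note: plate controls were DMSO neutral control for no effect and bortezomib positive control for full effect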
In short: as §3

[19] = qHTS of pediatric cancer cell lines to identify multiple opportunities for drug repurposing: Primary screen for BT-12 cells (AID 1347101);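 note: plate controls were DMSO for no effect and bortezomib positive control for full effect; nearly all actives have a fitted effect of over 25% in size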
In short: as §4

[20] = P-glycoprotein substrates identified in KB-3-1 adenocarcinoma cell line, qHTS therapeutic library screen (AID 1346986); conditions: outcome: dose series up to 44.5 µM; note: nearly all actives have a fitted effect of over 60% in size
In short: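 KB-3-1 parental and colchicine-selected P-gp-overexpressing KB-8-5-11 cells (colchicine omitted during assay), 500 cells/well, dosed in dose-response for 72 h at 37 °C; CellTiter-Glo luminescence. Cytotoxic: curve class -1.1 to -2.4, max response >50%, AC50 < 10 uM.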

NC(=O)[C@@H]1CSSCCC(=O)N[C@@H](CCCCN=C(N)N)C(=O)NCC(=O)N[C@@H](CC(=O)O)C(=O)N[C@@H](Cc2c[nH]c3ccccc23)C(=O)N2CCC[C@H]2C(=O)N1 ([Mpa][hArg]GDWPC-NH2; disulfide 1-7)
inactive: outcome [1] | outcome [2] | outcome [3] | outcome [4] | outcome [5] | outcome [6] | outcome [7] | outcome [8] | outcome [9] | outcome [10] | Potency [11] | outcome [12] | outcome [13] | outcome [14] | outcome [15] | outcome [16] | Potency [17] | outcome [18] | outcome [19]

CC(C)C[C@@H](N)C(=O)O
inactive: outcome [1] | outcome [2] | outcome [3] | outcome [4] | outcome [20] | outcome [6] | outcome [7] | outcome [8] | outcome [9] | outcome [10] | outcome [12] | outcome [13] | outcome [14] | outcome [15] | outcome [16] | outcome [18] | outcome [19]
active: Potency [17] 1 nM

C/C(=C(\CCO)SS/C(CCO)=C(\C)N(C=O)Cc1cnc(C)nc1N)N(C=O)Cc1cnc(C)nc1N
inactive: outcome [1] | outcome [2] | outcome [3] | outcome [4] | outcome [5] | outcome [6] | outcome [7] | outcome [8] | outcome [9] | outcome [10] | Potency [11] | outcome [12] | outcome [13] | outcome [14] | outcome [15] | outcome [16] | Potency [17] | outcome [18] | outcome [19]

O=C(CN1CCNCC1)NC1CCCCC1
inactive: outcome [1] | outcome [2] | outcome [3] | outcome [4] | outcome [5] | outcome [6] | outcome [7] | outcome [8] | outcome [9] | outcome [10] | Potency [11] | outcome [12] | outcome [13] | outcome [14] | outcome [15] | outcome [16] | Potency [17] | outcome [18] | outcome [19]

CC1(c2ccccc2)OC(C(=O)O)=CC1=O (stereo unspecified)
inactive: outcome [1] | outcome [2] | outcome [3] | outcome [4] | outcome [5] | outcome [6] | outcome [7] | outcome [8] | outcome [9] | outcome [10] | Potency [11] | outcome [12] | outcome [13] | outcome [14] | outcome [15] | outcome [16] | Potency [17] | outcome [18] | outcome [19]

O=c1[nH]c(=O)n([C@H]2C[C@H](O)[C@@H](CO)O2)cc1I
inactive: outcome [1] | outcome [2] | outcome [3] | outcome [4] | outcome [5] | outcome [6] | outcome [7] | outcome [8] | outcome [9] | outcome [10] | Potency [11] | outcome [12] | outcome [13] | outcome [14] | outcome [15] | outcome [16] | Potency [17] | outcome [18] | outcome [19]

O=C(O)CCCc1ccccc1
inactive: outcome [1] | outcome [2] | outcome [3] | outcome [4] | outcome [20] | outcome [5] | outcome [6] | outcome [7] | outcome [8] | outcome [9] | outcome [10] | Potency [11] | outcome [12] | outcome [13] | outcome [14] | outcome [15] | outcome [16] | Potency [17] | outcome [18] | outcome [19]

CCOC(=O)[C@H](CCc1ccccc1)N[C@@H](C)C(=O)N1Cc2cc(OC)c(OC)cc2C[C@H]1C(=O)O
inactive: outcome [1] | outcome [2] | outcome [3] | outcome [4] | outcome [5] | outcome [6] | outcome [7] | outcome [8] | outcome [9] | outcome [10] | Potency [11] | outcome [12] | outcome [13] | outcome [14] | outcome [15] | outcome [16] | Potency [17] | outcome [18] | outcome [19]

NC(N)=NCCN1CCCCCCC1
inactive: activity change, negative = inhibition [1] 6.93% [at 0.568 µM] | activity change, negative = inhibition [2] -3.82% [at 0.568 µM] | outcome [3] | outcome [4] | outcome [5] | activity change, negative = inhibition [6] -1.99% [at 0.593 µM] | activity change, negative = cytotoxic [7] 19.1% [at 0.594 µM] | activity change, negative = cytotoxic [8] 7.11% [at 0.597 µM] | activity change, negative = cytotoxic [9] 15.5% [at 0.597 µM] | activity change, negative = cytotoxic [10] 2.24% [at 0.597 µM] | activity change, negative = cytotoxic [11] -13.5% [at 0.597 µM] | activity change, negative = cytotoxic [12] 4.17% [at 0.745 µM] | activity change, negative = cytotoxic [13] 19.5% [at 0.597 µM] | activity change, negative = cytotoxic [14] 9.69% [at 0.597 µM] | activity change, negative = cytotoxic [15] 2.27% [at 0.597 µM] | activity change, negative = cytotoxic [16] -2% [at 0.741 µM] | activity change, negative = cytotoxic [17] 6.64% [at 0.597 µM] | activity change, negative = cytotoxic [18] 4.87% [at 0.597 µM]

Cc1ccc(C(C)C)c(O)c1
inactive: outcome [1] | outcome [2] | outcome [3] | outcome [4] | outcome [5] | outcome [6] | outcome [7] | outcome [8] | outcome [9] | outcome [10] | Potency [11] | outcome [12] | outcome [13] | outcome [14] | outcome [15] | outcome [16] | Potency [17] | outcome [18]

CC(CN(C)C)C(C)(O)Cc1ccc(Cl)cc1 (stereo unspecified)
inactive: outcome [1] | outcome [2] | outcome [3] | outcome [4] | outcome [5] | outcome [6] | outcome [7] | outcome [8] | outcome [9] | outcome [10] | Potency [11] | outcome [12] | outcome [13] | outcome [14] | outcome [15] | outcome [16] | Potency [17] | outcome [18] | outcome [19]

C[C@@H](N)C(=O)O
inactive: outcome [1] | outcome [2] | outcome [3] | outcome [4] | outcome [5] | outcome [6] | outcome [7] | outcome [8] | outcome [9] | outcome [10] | Potency [11] | outcome [12] | outcome [13] | outcome [14] | outcome [15] | outcome [18] | outcome [19]

CC(C)c1cc2c(cc1S(=O)(=O)O)[C@@]1(C)CCC[C@@](C)(C(=O)O)[C@@H]1CC2
inactive: outcome [1] | outcome [2] | outcome [3] | outcome [4] | outcome [5] | outcome [6] | outcome [7] | outcome [8] | outcome [9] | outcome [10] | Potency [11] | outcome [12] | outcome [13] | outcome [14] | outcome [15] | Potency [17] | outcome [18]
